Experimental data: PubChem BioAssay AID793 (The Scripps Research Institute Molecular Screening Center, 2007)
Out of some 140,000 compounds screened, about 1,400 (1%) were called active. Shown is part of a subset that was picked to be rich in actives. Values without a mark were called inactive. No stated cut-off is given here; in the data, active means inhibition above about 17%; inactive means the rest.

molecular target: Neuropeptide Y receptor type 2 (Homo sapiens) (UniProt P49146); test: blockers of human neuropeptide Y Y2 receptor – cell-based, primary screen (AID 793); conditions: NPY-Y2 expressing cells, antagonist mode; at 2.7 µM; stronger effect = higher value;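 further: 0% = vehicle with agonist challenge and 100% = reference antagonist with challenge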
Sequence (P49146 whole entry, looked up): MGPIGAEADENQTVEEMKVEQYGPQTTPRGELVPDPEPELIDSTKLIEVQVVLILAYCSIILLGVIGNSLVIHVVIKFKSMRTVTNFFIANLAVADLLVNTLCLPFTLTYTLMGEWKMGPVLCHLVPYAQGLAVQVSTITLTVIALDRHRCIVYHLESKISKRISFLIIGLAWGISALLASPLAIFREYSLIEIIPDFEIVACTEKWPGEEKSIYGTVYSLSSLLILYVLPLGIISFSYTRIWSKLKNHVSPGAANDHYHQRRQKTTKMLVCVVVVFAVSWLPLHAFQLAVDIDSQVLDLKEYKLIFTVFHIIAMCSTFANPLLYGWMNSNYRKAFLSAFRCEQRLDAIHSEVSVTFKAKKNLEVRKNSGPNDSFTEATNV

Row | Compound | inhibition
1 | CN1CCN(Cc2ccc(OC(F)(F)F)cc2)CC1 | 3.95%
2 | CN1CCN(C(=S)SCC(=O)Nc2ccc(Cl)cc2C(=O)c2ccccc2)CC1 | 6.46%
3 | O=C(CCNS(=O)(=O)c1ccccc1)Nc1ccc(Cl)cc1C(=O)c1ccccc1 | 2.34%
4 | O=C(COC(=O)c1ccccc1)Nc1ccc(Cl)cc1C(=O)c1ccccc1 | 34.7% (active)
5 | CCOC(=O)c1c(-c2ccccc2)oc2ccc(OC(=O)N(C)C)cc12 | 4.26%
